DT40 TDP1 no CPT – qHTS for Inhibitors of human tyrosyl-DNA phosphodiesterase 1 (TDP1): qHTS in cells in absence of CPT | DT40 Tdp1-/- hTDP1 cells, no CPT, ATP luminescence, 48 h | Potency, µM (titrated, usually from 46.2 µM), for inactives: at the top dose activity change, negative = growth inhibition, actives largely listed as inhibitors | 15% of 420,000 active | AID 686978, 2013; further: nearly all actives have a fitted effect of over 55% in size
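Cells were dispensed at 400 per well, compounds added by pin tool, plates incubated ≥48 hr at 37 °C, then CellTiter-Glo added for 30 min at room temperature before luminescence reading. Line: DT40 Tdp1-/- complemented with hTDP1; camptothecin omitted.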
Gal4-VP16 FLuc – counter-screen for ROR gamma inhibitors: Gal4-VP16 reporter; Drosophila S2 Gal4-VP16 UAS-luciferase, luminescence, 20 h; Potency, µM (highest dose often 53.6 µM), for inactives: at the top dose activity, negative = inhibition, usual class: inhibitors; 3.5% of 310,000 active; AID 2546;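 further: Gal4-VP16 expression switched on by copper sulfate through the metallothionein promoter; nearly all actives have a fitted effect of over 50% in size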
DT40 TDP1 CPT – growth inhibition of DT40 Tdp1-/-;hTDP1 cells with camptothecin (screen for TDP1 inhibitors). 12% of 420,000 active. chicken DT40 Tdp1-/-;hTDP1 cells + 20 nM CPT, ATP luminescence, 48 h. Potency, µM (series often up to 46.2 µM), inactives show at the highest dose activity change, negative = growth inhibition, usual class: inhibitors. AID 686979; further: nearly all actives have a fitted effect of over 55% in size
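Chicken DT40 Tdp1-/- cells complemented with human TDP1, 400 cells/well, exposed to compounds plus 20 nM camptothecin for at least 48 h at 37 C; viability read as ATP content by CellTiter-Glo luminescence.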
RORg inh – ROR gamma (mouse) transcription inhibition. Drosophila S2 Gal4-RORgamma UAS-luciferase reporter, 20 h. Potency, µM (series often up to 53.6 µM), inactives show at the top dose activity change, negative = inhibition, actives largely listed as inhibitors. 5.4% of 310,000 active. AID 2551; further: nearly all actives have a fitted effect of over 60% in size
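Luminescence from a UAS-regulated Photinus luciferase reporter in stably transfected Drosophila Schneider cells is measured; decreased signal marks ROR gamma inhibition. Fusion expression is induced by 700 uM copper sulfate for 20 hr.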
TDP1 block – inhibitors of human tyrosyl-DNA phosphodiesterase TDP1; Q9NUW8; recombinant TDP1, AlphaScreen DNA substrate cleavage; Potency, µM (titrated, usually from 130 µM), for the others: at the highest dose activity change, negative = inhibition, hits mostly inhibitors; 0.28% of 350,000 active; further: nearly all actives have a fitted effect of over 40% in size
Target sequence (Q9NUW8 whole entry, looked up): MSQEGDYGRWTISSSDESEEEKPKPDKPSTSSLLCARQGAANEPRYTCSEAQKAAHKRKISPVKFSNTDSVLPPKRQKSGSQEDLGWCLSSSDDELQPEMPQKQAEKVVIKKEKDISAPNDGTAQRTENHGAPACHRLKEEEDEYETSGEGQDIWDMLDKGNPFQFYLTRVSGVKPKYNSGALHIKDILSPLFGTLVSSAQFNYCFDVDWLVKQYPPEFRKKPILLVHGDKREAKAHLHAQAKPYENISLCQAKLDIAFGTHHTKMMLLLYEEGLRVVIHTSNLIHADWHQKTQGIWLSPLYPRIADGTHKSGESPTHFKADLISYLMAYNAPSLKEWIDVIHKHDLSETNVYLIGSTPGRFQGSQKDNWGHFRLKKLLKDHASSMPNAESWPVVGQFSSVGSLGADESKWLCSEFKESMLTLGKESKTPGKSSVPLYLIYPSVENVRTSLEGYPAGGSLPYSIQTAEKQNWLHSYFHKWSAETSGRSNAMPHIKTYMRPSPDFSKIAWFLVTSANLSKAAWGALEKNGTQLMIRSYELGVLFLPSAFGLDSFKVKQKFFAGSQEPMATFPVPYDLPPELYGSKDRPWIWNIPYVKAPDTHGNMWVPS
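Recombinant human Tdp1 (E. coli-expressed, 1 nM final) preincubated with compounds 15 min at room temperature, then 5'-biotin/3'-phosphotyrosine-FITC DNA substrate (15 nM final) added for 5 min. AlphaScreen beads (10 ug/ml final) added 10 min; cleavage lowers signal.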
An asterisk follows results filed as active; ? = inconclusive; . = no result shown; [ ] = dose if it differs, or a comment. This is a sample that favours compounds with a hit; in the whole collection about 19% have one here. The call rests on the fitted dose curve; in most records, active means well fitted curve in the direction sought with a large enough effect; inconclusive means small, poorly fitted or top-dose-only effect, or another doubt; inactive means no such curve, though single readings can be large; an effect the other way counts as inactive or inconclusive. On the % scale 0 is the no-effect control and ±100 the full control effect; potency means the concentration at half of the fitted maximal effect.

SMILES | DT40 TDP1 no CPT | Gal4-VP16 FLuc | DT40 TDP1 CPT | RORg inh | TDP1 block
O=C(O)c1ccc(/C=N/NC(=S)NC2CCCCC2)cc1 | 3% | 10% | 4% | -23% | 3%
COc1ccc(-c2coc(CCC(=O)N3CCN(c4cc(C)ccc4C)CC3)n2)cc1 | ? | . | ? | . | 4%[56.1 µM]
COCCNc1ncnc2c1ncn2[C@H]1CN(CCOC)C[C@@H](CO)O1 | -8% | . | 10% | . | .
O=C(CSc1nnc(COc2ccccc2F)n1-c1ccccc1)NCc1ccco1 | -4% | -2% | -8% | 1% | 11%
O=[N+]([O-])c1cccc(S(=O)(=O)c2ccc(N3CCCCC3)c([N+](=O)[O-])c2)c1 | 26µM* | -6% | ? | ? | 5%
Cc1ccc2c(cnn2C(=O)CCCC(=O)NCc2ccc(Cl)cc2)c1 | ? | 1% | 23µM* | -1% | .
O=C1NC[C@H](Cc2ccc(O)cc2)N(CCc2cccc3ccccc23)C1=O | -29% | -2% | ? | -4% | 0%
Cc1nc(NC(=O)/C=C/c2ccco2)sc1C | 5.8µM* | -22% | 5.2µM* | -24% | -3%
O=C(Nc1ccc(Cl)cc1)C1=Cc2ccccc2OC1 | 23µM* | -10% | ? | 17% | 3%
Cc1cc(S(=O)(=O)Nc2cc(C)c(O)c(C)c2)c(C)s1 | 2.9µM* | ? | 2.6µM* | ? | 0%
O=C(CN1CCCCC1)Nc1nc(-c2ccc(F)c(F)c2)cs1 | ? | -3% | ? | 0% | 0%
Cc1nn(-c2ccccc2)c(C)c1/C=N/n1c(-c2ccc(Cl)cc2)n[nH]c1=S | 16µM* | 8.9µM* | ? | 13µM* | 1%
CCN1CCN(Cc2ccc(NC(=O)c3cc(NC(=O)C4=NN(c5ccccc5)C(=O)C4)cc(OC)c3)cc2C(F)(F)F)CC1 | ? | 4% | ? | 7% | 4%
COc1ccc(OCCCC(=O)N(C)CC(=O)Nc2ccccc2Cl)cc1 | -11% | -1% | -10% | 2% | 2%
CC1CCCCN1CCCNc1c(C=O)c(=O)[nH]c2ccccc12 (stereo not drawn) | 1% | 5% | 12% | 12% | .
Cc1ccc(S(=O)(=O)N2CCCC(C(=O)N3CCN(c4ccccc4)CC3)C2)cc1 (stereo not drawn) | 18µM* | . | 18µM* | . | 4%
COCCn1nnnc1CN1C2CCCC1CC(NC(C)=O)C2 (stereo not drawn) | 1% | 2% | -15% | -2% | 7%
O=C1c2ccccc2C(Nc2ccc3c(c2)OCCO3)N1c1ccc(Cl)cn1 (stereo not drawn) | 16µM* | 18% | ? | 40% | 8%
CCCN(CC(=O)c1cc(C)n(C)c1C)S(=O)(=O)c1cccc(C(F)(F)F)c1 | ? | ? | 23µM* | 5% | 4%
COc1cccc(/C=N/NC(=O)c2c(C)nc3ccc(Cl)cn23)c1OC | ? | -8% | 16µM* | ? | .
CCOc1ccc(-c2cc(NC(=O)c3ccccc3)c(C(=O)OC)s2)cc1 | 12µM* | . | ? | . | 5%
O=[N+]([O-])c1ccc2c(OCc3nnc(-c4ccccc4Br)o3)ncnc2c1 | 13µM* | -10% | ? | -3% | 0%
N#C/C(=C\c1cccnc1)c1ccc([N+](=O)[O-])cc1 | ? | 13µM* | ? | ? | .
COc1ccc(-c2cc(C(F)(F)F)nc(SCC(=O)N3CCC(C)CC3)n2)cc1 | ? | . | ? | . | -3%
O=C(Nc1ccc2c(c1)OCCO2)C(c1ccnc2ccccc12)N1CCC(Cc2ccccc2)CC1 (stereo not drawn) | 18µM* | . | ? | . | .
SMILES | DT40 TDP1 no CPT | Gal4-VP16 FLuc | DT40 TDP1 CPT | RORg inh | TDP1 block
O=C(CCCN1C(=O)/C(=C/c2ccccc2OC(F)F)SC1=S)Nc1cccnc1 | 13µM* | . | 26µM* | . | 6%
O=C(c1cccc(S(=O)(=O)N2CCN(c3ccc(F)cc3)CC2)c1)N1CCCC1 | ? | . | ? | . | 0%
COc1cc(C(CCN2CCCC2)c2c(OC)cc(OC)c3c(-c4ccccc4)cc(=O)oc23)cc(OC)c1OC (stereo not drawn) | 21µM* | ? | 16µM* | ? | 6%
COc1ccc(NC(=S)N(Cc2ccc(N(C)C)cc2)Cc2ccco2)cc1 | ? | 20µM* | 2% | 13µM* | 5%
COc1ccc(OC)c(NC(=O)C2(C)CCN2CCc2ccccc2)c1 (stereo not drawn) | 16µM* | . | 23µM* | . | .
O=C(O)c1ccc(NCc2nc3ccccc3n2Cc2ccccc2)cc1 | -13% | 19% | 14% | 2% | .
Cc1nc(N2CCOCC2)c2c(C(=O)N3CCN(c4cccc(C)c4C)CC3)c(C)oc2n1 | ? | . | ? | . | 2%
O=C(NC(=O)c1ccccc1)Nc1ccccn1 | . | 1.6µM* | . | 0.5µM* | 1%
O=C(NC1CCCc2ccccc21)C1CCCO1 (stereo not drawn) | -10% | 1% | -3% | 0% | -2%
Cn1c(Cn2nnc3ccccc32)nnc1SCC(=O)NCc1ccc2c(c1)OCO2 | 3% | -9% | 9% | -1% | 0%
CCn1nnnc1SCC(=O)Nc1cc(OC)cc(OC)c1 | ? | -7% | 16µM* | 17% | 3%
COc1ccc(C(N)CCc2ccco2)cc1 (stereo not drawn) | ? | -3% | ? | -1% | 8%
Cn1c(O)c(N=NC(=N)N)c2ccccc21 | 2% | -5% | -1% | -20% | -1%
Cc1nc2ccc(NC(=O)N(C)c3ccccc3)cc2s1 | -23% | -3% | 0% | -4% | -1%
Oc1ccc(-c2cn3ccccc3n2)cc1O | 13µM* | -24% | 26µM* | -40% | .
Nc1[nH]n2c(=O)c3c(nc2c1N=Nc1ccc(Cl)cc1)CCCC3 | ? | 2% | ? | -34% | 7%
COc1ccc(/C=C2\SC(=O)N(CCNC(=O)Cn3cnnn3)C2=O)cc1 | -13% | 3% | -25% | 5% | 3%
O=C(/C=C/c1cccs1)c1ccc([N+](=O)[O-])cc1 | -17% | -1% | -29% | 18% | 7%
COc1ccc(-c2nn3c(-c4ccccc4)nnc3c3ccccc23)cc1 | -21% | . | 1% | . | 1%
Cc1nn(CC(=O)NNC(=S)NCC2CCCO2)c(C)c1Br (stereo not drawn) | 0% | 5% | -2% | 9% | 3%
O=C(c1ccc2c(c1)N(Cc1cccc(Cl)c1)C(=O)c1ccccc1S2(=O)=O)N1CCc2ccccc21 | 1.6µM* | . | 2.1µM* | . | 0%
CN(C)c1ccc(CN(Cc2ccco2)C(=O)c2ccc(C(C)(C)C)cc2)cc1 | 21µM* | . | 16µM* | . | 10%

Screens from PubChem.
